Assay results from PubChem BioAssay AID493131 (Broad Institute, 2011).
About 3,300 (0.97%) of roughly 340,000 compounds were called active.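 The calls were made as follows: active = mean activation above about 17%, with every replicate also reaching it (limit read from the data, passing the limit was not always enough); inconclusive = only one of the two conditions met; inactive = the rest.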 Shown is part of a subset that was picked to be rich in actives.

Molecular target: Protein FosB (Mus musculus) (UniProt P13346)
Assay: activators of delta FosB homodimer, primary screen, biochemical, fluorescence polarization, TAMRA-CDK5 oligo, single point (AID 493131);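 also: fluorescence polarization rise as delta FosB binds a TAMRA Cdk5 AP-1 oligo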
Details: purified delta FosB, at 25 µM, stronger effect = higher value, percent of positive-control signal above neutral wells

Protein FosB (Mus musculus), sequence (P13346 whole entry, looked up): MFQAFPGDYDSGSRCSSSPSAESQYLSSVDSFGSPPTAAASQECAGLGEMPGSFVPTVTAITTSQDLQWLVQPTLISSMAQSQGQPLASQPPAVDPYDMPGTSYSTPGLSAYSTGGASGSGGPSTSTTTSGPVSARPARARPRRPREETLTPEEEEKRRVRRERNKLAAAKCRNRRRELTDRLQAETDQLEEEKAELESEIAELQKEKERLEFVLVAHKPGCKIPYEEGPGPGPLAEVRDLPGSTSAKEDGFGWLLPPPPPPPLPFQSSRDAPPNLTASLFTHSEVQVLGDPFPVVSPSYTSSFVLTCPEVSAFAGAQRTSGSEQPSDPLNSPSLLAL

activation, inactive:
O=C(CN1C(=O)S/C(=C\c2ccccc2F)C1=O)NCCCn1ccnc1 -4.31%, O=C(Cc1cccs1)N/N=C/c1ccc(OCc2ccccc2)cc1 -8.99%, COc1ccc2[nH]c(C(=O)N/N=C/c3cc(OC)c(OC)c(OC)c3)cc2c1 -21.6%, O=c1c(/C=N/O)coc2ccc(Cl)cc12 -6.61%, Cc1n[nH]c(=O)c2c1nnn2Cc1ccc(F)cc1 0.186%, COc1ccc2oc(C(=O)OCC(=O)N(CC(C)C)c3c(N)n(Cc4ccccc4)c(=O)[nH]c3=O)c(C)c2c1 3.39%, COc1ccccc1C(=O)COC(=O)CNS(=O)(=O)c1ccc(NC(C)=O)cc1 -5.62%, C/C(=N\NC(=O)c1ccccc1F)c1ccccn1 -8.45%, CN(C)CCN(C(=O)C1=COCCO1)c1nc2ccc(Cl)cc2s1 -10.2%, COc1ccc(/C=N/NC(=O)c2ccncc2)cc1CN1CCCc2ccccc21 -19.4%, CCN(CC)CCNc1ccc(Cl)cc1[N+](=O)[O-] 4.58%, Cc1ccc(S(=O)(=O)N2CCN(C(=O)COC(=O)c3c(C)cc(C)cc3C)CC2)c(C)c1 -5.88%, O=C(CN1CCN(S(=O)(=O)/C=C/c2ccccc2)CC1)NC(=O)NCc1ccco1 -9.92%, COC(=O)CN1C(=O)N/C(=C/c2ccc(OC)c(C)c2OC)C1=O -0.812%, C=CCn1c(=O)n(C)c2c(=O)n(C)c(=O)n(C)c21 -1.42%, COc1cc(C)ccc1OCC(=O)OCC(=O)c1ccc[nH]1 6.43%, Cc1ccc(C(=O)NC(C)c2ccccc2)cc1Br (stereo not given) -1.72%, CCN(CC(=O)NCc1ccc(F)cc1)S(=O)(=O)c1ccc(Cl)s1 6.54%, CN(Cc1cccs1)C(=O)Cc1c[nH]c2ccccc12 0.954%, CC(C)C[C@H]1CN([C@@H](CC(C)C)CN2CCC[C@@H]2CN2C(=O)C(=O)NC[C@@H]2Cc2ccccc2)C(=O)C(=O)N1CCc1ccccc1 -16%, COc1ccc(C(=O)Nc2ccnn2C2CCN(Cc3ccncc3)CC2)cc1 -4.76%, CCOc1cc(CO)ccc1OCC(=O)N1CCCCC1 -0.227%, O=C(Nc1ccc2cn[nH]c2c1)c1ccc(S(=O)(=O)N2CCOCC2)cc1 -7.23%, COc1ccc(-c2cc3ncccc3cn2)cc1 -21.2%, O=C(Nc1ccc(C(=O)NCc2ccccc2Cl)cc1)C1=CSCCO1 -4.85%, COc1ccc(OC)c(S(=O)(=O)N(C)CC(=O)N2CCN(c3ccccc3)CC2)c1 3.45%, Cc1cc(Nc2cc(N3CCN(C)CC3)nc(Sc3ccc(NC(=O)C4CC4)cc3)n2)n[nH]1 3.28%, CCOc1ccc(S(=O)(=O)NCCC(=O)NCC(C)(C)N2CCOCC2)cc1 -1.62%, COc1ccc(C(=O)Nc2cc(C)c(NC(=O)c3ccccc3OC)cn2)cc1 -13.9%, COc1cccc2c1C(=O)c1c(O)c3c(c(O)c1C2=O)CC(O)(C(C)=NNC(=O)c1ccc(Cl)c(Cl)c1)CC3OC1CC(N)C(O)C(C)O1 (stereo not given) -409%, CCOc1ccc(-n2c(SCC(=O)OC)nc3sc4c(c3c2=O)CCN(C)C4)cc1 -0.804%, CNC(=O)C1CC(=O)N(c2ccc(OCC(=O)Nc3ccccc3C)cc2)C1 (stereo not given) 5.55%, C#CCOCCOCCOCCNc1nc(N2CCN(C(=O)[C@H](Cc3ccc(O)cc3)n3cc(C(N)CC(C)C)nn3)CC2)nc(N2CCN(C(=O)[C@H](CCC(=O)O)n3cc(C(N)[C@H](C)CC)nn3)CC2)n1 (stereo not given in full) 2.04%, CCN(CC)CCNC(=O)c1sc2ncn(CC(=O)Nc3ccc(C)c(Cl)c3)c(=O)c2c1C -141%, Cn1nnc(NC(=S)NC(=O)c2ccccc2)n1 -9.58%, CCOc1ccc(N(C)S(=O)(=O)c2cnc[nH]2)cc1 -0.199%, O=C(CN(C(=O)CCC(=O)Nc1nccs1)c1ccc(F)cc1)NCc1ccc2c(c1)OCO2 6.39%, COC(=O)C1=C(C)N(c2ccc(C)cc2)/C(=C/c2ccc(O)cc2)C1=O -7.3%, CN(CC(=O)Nc1ccc(Cl)cc1)C(=O)c1ccc(COc2ccccc2)cc1 -1.5%, CS(=O)(=O)N1CCc2nc(-c3ccccc3)sc2C1 -1.76%, Cc1ccc(NC(=O)CN2CCc3ccccc3C2)cc1C -4.61%, COc1ccccc1C(=O)NCC(=O)OCC(=O)Nc1nnc(-c2ccccc2)o1 0.87%, Oc1ccccc1CNc1ncc(Br)cc1Br -0.334%, CSCCC(NC(=O)COc1ccccc1)C(=O)N(C)CC(=O)Nc1ccc(C)cc1 (stereo not given) -10.6%, COc1ccc(S(=O)(=O)NCCOc2ccccc2)cc1F 7.41%, O=C(NN=Cc1ccccc1)c1ccccc1 -3.35%, COc1cc(C(=S)NCc2ccccc2)cc(Br)c1O -3.42%, O=C(CNS(=O)(=O)c1ccc(Br)s1)NCc1ccc2c(c1)OCO2 -7.24%, Cc1ccc(C)c(N2CCN(S(=O)(=O)c3ccc4c(c3)oc(=O)n4C)CC2)c1 -5.87%, CC(OC(=O)c1cc2ccccc2o1)C(=O)Nc1ccc(N2CCOCC2)cc1 (stereo not given) -0.675%, O=S(=O)(NCC1CN(S(=O)(=O)c2ccc3c(c2)OCCO3)C1)c1c(F)cccc1F 2.95%, Cc1ccc(C(=O)NNc2ncnc3ccccc23)cc1 -2.14%, Cc1cc(C)cc(NC(=O)CN2C(=O)c3ccccc3C2=O)c1 3.94%, Cc1oc(CC(C)C)c(CN2CCCC2)c1C(=O)O 4.27%, COc1ccc(N2CCN(C(=O)[C@@H](NC(=O)c3cc(OC)cc(OC)c3)C(C)C)CC2)cc1 -9.58%, Brc1ccccc1C1Nc2cccc3cccc(c23)N1 -8.49%, C/C=C(\C)C(=O)N1CC2(CC(c3cccc(NC(=O)CCCCC)c3)=NO2)C[C@@H]1C(N)=O (stereo not given in full) -1.2%, Cc1ccccc1NC(=O)CCOc1ccccc1 -7.98%, COc1ccc(-c2cc(=O)oc3cc(OC(C)C(=O)NCC4CCC(C(=O)O)CC4)ccc23)cc1 (stereo not given) 2.8%, CCOC(=O)N1CCN(C(=O)C2CCCN(c3ncnc4c3sc3cccc(F)c34)C2)CC1 (stereo not given) -16.9%, CC(C)c1cc(C(=O)O)on1 5.07%, COc1ccc(C(=O)NN2C(=O)C3C(c4ccccc4)C=CC(c4ccccc4)C3C2=O)cc1 (stereo not given) -10.4%, O=C(COc1ccccc1Cl)Nc1ccccc1C(=O)NC1CC1 -11.8%, O=C(NC1CCCCC1)n1c(=O)oc2cc(S(=O)(=O)N3CCCCC3)ccc21 3.88%, Cc1sc2ncnc(N3CCC(C(=O)NNC(=O)c4ccc(F)cc4)CC3)c2c1C -4.25%, O=C(N/N=C/c1ccco1)c1csc2c1CCCC2 2.38%, COc1ccc(CNC(=O)C(C)n2nc(C)c3c(C)n(-c4ccccc4)nc3c2=O)c(OC)c1 (stereo not given) -16.4%, CCc1nc2oc3ccccc3c(=O)c2c(=O)n1Cc1ccc(OC)cc1 -18.5%, O=[N+]([O-])c1cc2ccccc2nc1-c1ccccc1 -4.74%, CCn1c(/C=C/Nc2ccccc2)[n+](CC)c2ccc(C(=O)OCC(F)(F)F)cc21 -11.5%, CCOC(=O)C1=C(C)N(C[C@@H]2CC[C@@H](Cc3ccc(-c4ccccc4)cc3)O2)C(=O)NC1c1ccc([N+](=O)[O-])cc1 (stereo not given in full) -9.34%, COc1ccc(C(=O)Nc2ccccc2C(=O)N2CCN(c3ccccc3)CC2)cc1 -0.701%

activation, active:
CC(C)n1cnc2c(NCc3ccccc3)cc(OCC3CCN(C)CC3)cc21 91.8%, CCN1/C(=C\c2ccc3ccccc3[n+]2CC)Sc2cc(C)ccc21 54.5%, CC[C@@H](C)[C@@H]1CN([C@@H](C)CN2CCC[C@H]2CN2C(N)=NC[C@H]2C(C)C)C(=N)N1CCc1ccc(Cl)c(Cl)c1 23.1%, Cc1cc(OCC(=O)N(C)c2c(N)n(Cc3ccccc3)c(=O)[nH]c2=O)c(C(C)C)cc1Cl 30.7%, COc1cc2[nH]c(=O)n(Cc3ccc(C(=O)NC4CCN(Cc5ccccc5)CC4)cc3)c(=O)c2cc1OC 40.7%, CNc1nc(Nc2ccc(C)c(Cl)c2)nc(N)c1[N+](=O)[O-] 60.7%, COc1cccc(CNC(=O)c2nnn(CC(=O)Nc3cc(Cl)ccc3C)c2N)c1 70.5%, Nc1nc(SCC(=O)Nc2cc(C(F)(F)F)ccc2Cl)[nH]c(=O)c1NC(=O)c1ccco1 48.3%, O=C(Cc1nc2ccccc2[nH]c1=O)c1ccc(Cl)cc1 25%, CC(=O)Nc1ccc(C(=O)CSc2nnc(Cc3ccccc3)o2)cc1 32.2%, COc1cccc(NC(=O)Cn2c3ccc(F)cc3c3nc4n(c(=O)c32)CCS4)c1 20.4%, COc1ccc(OC)c(CNC(=O)Cn2nc(C)c3c(C)n(-c4ccc(C)cc4)nc3c2=O)c1 113%, Nc1nc(COC(=O)CCC(=O)c2ccc(Cl)cc2)nc(Nc2ccccc2)n1 21.6%, CC(=O)Nc1ccc(Nc2c3ccccc3nc3ccccc23)cc1 107%, Cn1cccc1/C=C1\SC(=O)N(CC(=O)Nc2ccc(F)cc2)C1=O 30.6%, COc1cccc(/C=N/NC(=O)c2[nH]nc3c2CCc2ccccc2-3)c1O 76.1%, Cn1ccc(=Nc2ccc(NC(=O)c3ccc(N=c4ccn(C)c5ccc([N+](=O)[O-])cc45)cc3)cc2)cc1 62.2%, O=C(Cn1nnc(-c2ccc3c(c2)OCO3)n1)NCc1ccco1 33.3%
